The source of these data is PubChem BioAssay (NCI).

Some test systems named below: NCI-H23 lung; NCI-H226 lung; NCI-H322M lung; HOP-62 NSCLC; NCI-H460 lung; NCI-H522 lung; A549/ATCC NSCLC; 786-0 renal; COLO 205 colon; DU-145 prostate.
What all share (assay): NCI-60 one-dose screen, 48 h (100 = growth as untreated, 0 = no growth, -100 = all killed)
What all share (settings): 10 µM

The structures appear in SMILES notation. Compounds without any hit were thinned out: in the full panel of roughly 83,000, 20% have a hit.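 Compound tested at a single concentration for 48 hours in 96-well plates; a percent growth value below 10 was scored as active.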 Values without a mark were called inactive. Active and inactive are the calls of the source.

Take `CCOC(=O)N1C/C(=C/c2ccc(OC)cc2)C(=O)/C(=C/c2ccc(OC)cc2)C1`: the growth in the assay on NCI-H23 lung is 46.3%; with NCI-H226 lung, 23.8%; with NCI-H322M lung, 71.1%; in the assay with HOP-62 NSCLC it was 29.5%; in the assay with NCI-H460 lung it was 42%; in the assay on NCI-H522 lung, 39%. Further, the growth in the assay on A549/ATCC NSCLC is 21.4%; with 786-0 renal, -2.34% (active); with COLO 205 colon, 24.5%; in the assay with DU-145 prostate, 17.7%.
As for `C=C(NC(=O)C(=C)NC(=O)c1csc(C2=NC3c4csc(n4)C4NC(=O)c5csc(n5)C(C(C)(O)C(C)O)NC(=O)C5CSC(=N5)/C(=C/C)NC(=O)C(C(C)O)NC(=O)c5csc(n5)C3(CC2)NC(=O)C(C)NC(=O)C(=C)NC(=O)C(=C)NC(=O)C(C(C)C)NC2C=Cc3c(C(C)O)cc(nc3C2O)C(=O)OC4C)n1)C(N)=O` (stereo not given), the growth is 11.1% in the assay with NCI-H23 lung; -26.3% (active) in the assay with NCI-H226 lung; 45.9% in the assay on NCI-H322M lung; 2.24% (active) in the assay on HOP-62 NSCLC; 1.43% (active) in the assay on NCI-H460 lung; -39.1% (active) with NCI-H522 lung. The growth in the assay on A549/ATCC NSCLC was 31.7%; in the assay on 786-0 renal, -10.4% (active); with COLO 205 colon, -70.2% (active); in the assay on DU-145 prostate it was -23% (active).
Consider `CC(C)N(CCNc1nc(C(Cl)(Cl)Cl)nc2cc(Cl)ccc12)C(C)C`, for which the growth was -0.581% (active) in the assay with NCI-H23 lung; 0.531% (active) in the assay on NCI-H226 lung; 33.5% in the assay on NCI-H322M lung; -41.4% (active) with HOP-62 NSCLC; -45.6% (active) with NCI-H460 lung; -68.4% (active) with NCI-H522 lung. Further, the growth with A549/ATCC NSCLC was -41.6% (active); with 786-0 renal, -76.4% (active); in the assay with COLO 205 colon it was -89.8% (active); with DU-145 prostate it was -15% (active).
Consider `COc1cc2nc(Nc3cccc(NC(C)=O)c3)nc(N)c2cc1OC`, for which the growth in the assay on NCI-H23 lung was 135%; in the assay on NCI-H226 lung, 90.9%; in the assay with NCI-H322M lung, 120%; in the assay on HOP-62 NSCLC, 94.4%; in the assay on NCI-H460 lung, 110%; in the assay on NCI-H522 lung it was 93.2%. The growth in the assay with A549/ATCC NSCLC is 105%; in the assay with 786-0 renal, 94.7%; with COLO 205 colon, 109%; with DU-145 prostate, 90.2%.
In the case of `COc1ccc(NC2=NC(C)(CO)CS2)cc1` (stereo not given), the growth with NCI-H23 lung is 97.1%; in the assay with NCI-H226 lung it was 103%; in the assay on NCI-H322M lung, 102%; in the assay on HOP-62 NSCLC it was 94.6%; with NCI-H460 lung, 100%; in the assay on NCI-H522 lung, -14.7% (active). Further, the growth in the assay with A549/ATCC NSCLC was 42.8%; in the assay on 786-0 renal, 105%; in the assay on COLO 205 colon, 117%; in the assay with DU-145 prostate it was 120%.
Turning to `N#Cc1c(C#N)c(SSc2c(C#N)c(C#N)c(N)n2-c2ccccc2)n(-c2ccccc2)c1N`, the growth is 94.8% in the assay with NCI-H23 lung; 101% in the assay on NCI-H226 lung; 108% in the assay with NCI-H322M lung; 109% in the assay with HOP-62 NSCLC; 120% with NCI-H460 lung; 67.3% in the assay on NCI-H522 lung. The growth was 112% with A549/ATCC NSCLC, 101% in the assay with 786-0 renal, 97.4% with COLO 205 colon and 115% with DU-145 prostate.
On to `O=S(=O)(NCCCNc1nccc(-c2c(-c3ccc(F)cc3)nc3sccn23)n1)c1ccc2ccccc2c1`, for which the growth in the assay on NCI-H23 lung was 66.2%; in the assay on NCI-H226 lung, 57.4%; in the assay on NCI-H322M lung it was 49.6%; with HOP-62 NSCLC it was 81.3%; in the assay with NCI-H460 lung, 22.7%; with NCI-H522 lung it was 46.2%. The growth in the assay with A549/ATCC NSCLC was 28.9%; with 786-0 renal it was 55.5%; with COLO 205 colon it was 10.1%; with DU-145 prostate, 46.4%.
For `COc1ccc2c(c1)-c1c(c3cc(OC)ccc3n(CCN(C)C)c1=O)C2=O`, the growth is 7.11% (active) in the assay with NCI-H23 lung; 22% in the assay on NCI-H226 lung; -14.4% (active) in the assay on NCI-H322M lung; 15.3% in the assay on HOP-62 NSCLC; -4.73% (active) in the assay on NCI-H460 lung; -11.5% (active) in the assay with NCI-H522 lung. In addition, the growth was -18.7% (active) with A549/ATCC NSCLC, 32.3% in the assay with 786-0 renal, 14.7% in the assay on COLO 205 colon and 5.1% (active) with DU-145 prostate.
With `CN(C)CCNC(=O)c1cccn2c(=O)c3cc4ccccc4cc3nc12`, the growth in the assay on NCI-H23 lung is -3.24% (active); with NCI-H226 lung, -16% (active); in the assay on NCI-H322M lung, 3.8% (active); in the assay with HOP-62 NSCLC, -26.8% (active); with NCI-H460 lung it was -31.7% (active); with NCI-H522 lung, -88.5% (active). Besides, the growth was -27.1% (active) in the assay with A549/ATCC NSCLC, -31.3% (active) in the assay on 786-0 renal, -15.2% (active) in the assay on COLO 205 colon and -3.1% (active) in the assay on DU-145 prostate.
As for `CC/C(C)=C(\C)C(=O)O`, the growth in the assay on NCI-H23 lung was 101%; in the assay on NCI-H226 lung it was 96.5%; in the assay on NCI-H322M lung, 89.5%; with HOP-62 NSCLC it was 95%; with NCI-H460 lung, 105%; in the assay on NCI-H522 lung, 89.3%. In addition, the growth is 101% with A549/ATCC NSCLC, 98.5% with 786-0 renal, 104% in the assay on COLO 205 colon and 104% with DU-145 prostate.
As to `Cc1ccc(CC#N)cc1C`, the growth in the assay with NCI-H23 lung is 110%; in the assay with NCI-H226 lung, 96.1%; in the assay on NCI-H322M lung, 101%; in the assay on HOP-62 NSCLC, 101%; in the assay on NCI-H460 lung, 99.1%; with NCI-H522 lung it was 98%. In addition, the growth is 109% in the assay with A549/ATCC NSCLC, 103% in the assay on 786-0 renal, 111% in the assay on COLO 205 colon and 85.4% with DU-145 prostate.
Regarding `COc1ccc2c(c1)C(=O)c1c-2c(OCCN(C)C)nc2ccccc12`, the growth is 41.5% in the assay with NCI-H23 lung; 45.5% in the assay on NCI-H226 lung; -5.17% (active) with NCI-H322M lung; 30.8% in the assay with HOP-62 NSCLC; 2.29% (active) in the assay with NCI-H460 lung; 21.2% with NCI-H522 lung. The growth with A549/ATCC NSCLC is 14%; in the assay on 786-0 renal it was 33.7%; with COLO 205 colon, 23.4%; with DU-145 prostate, 27%.
In the case of `S=c1[nH]ccn1-c1c(Cl)cccc1Cl`, the growth in the assay with NCI-H23 lung was 100%; with NCI-H226 lung, 98.6%; in the assay with NCI-H322M lung it was 102%; in the assay on HOP-62 NSCLC it was 93.5%; in the assay on NCI-H460 lung, 101%; in the assay with NCI-H522 lung it was 11%. Also, the growth in the assay on A549/ATCC NSCLC is 28.9%; in the assay on 786-0 renal, 98.8%; in the assay with COLO 205 colon, 115%; in the assay with DU-145 prostate, 125%.
